Experimental findings from PubChem BioAssay (NCATS) are described below.

The target of assay [1] is Catechol O-methyltransferase (Homo sapiens) (UniProt P21964). Nature of the assay: Confirmatory Screen for Target Class Profiling of Small Molecule Inhibitors of Methyltransferases (AID 1745852; calls by dose curve; as to activity change, negative = inhibition: % is scaled to controls: 0 for no effect and ±100 for the full control effect). The conditions noted are these: MTase-Glo luminescence, SAH detection, recombinant enzyme; measured here: COMT max response; stronger effect = lower value.
The target in assay [2] is Guanidinoacetate N-methyltransferase (Homo sapiens) (UniProt Q14353). Described as above. The conditions noted are these: MTase-Glo luminescence, SAH detection, recombinant enzyme; activity change, negative = inhibition: at 85.7 µM (top of the series) unless noted.
The target of assay [3] is Nicotinamide N-methyltransferase (Homo sapiens) (UniProt P40261). The assay is described as above. As to conditions: MTase-Glo luminescence, SAH detection, recombinant enzyme; measured here: NNMT max response; stronger effect = lower value.
Assay [4] has as its target Phenylethanolamine N-methyltransferase (Homo sapiens) (UniProt P11086). Described as above. As to conditions: MTase-Glo luminescence, SAH detection, recombinant enzyme; measured here: PNMT max response; stronger effect = lower value.
Assay [5] addresses Endonuclease 4 (Escherichia coli (strain K12)) (UniProt P0A6C1). Kind of assay: Counterscreen for APE1 Inhibitors: qHTS Validation Assay for Inhibitors of Endonuclease IV (AID 1708). Also: potency is read from the fitted curve at half-maximal effect. Summed up: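 Read-out: fluorescence rise (ex 525/em 598 nm) from incision of a TAMRA/BHQ-2 double-stranded THF abasic-site substrate (50 nM), measured kinetically; third-minus-first read difference gave reaction progress. Enzyme 2 nM.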
(In general: The purpose of a counterscreen is to sort out artefacts and off-target activity.)

Assay [6] deals with Ferritin light chain (Equus caballus) (UniProt P02791). Kind of assay: qHTS Validation Assay for Identification of Novel General Anesthetics (AID 2323). Also: potency is read from the fitted curve at half-maximal effect. Put shortly: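 Competitive displacement of the profluorescent anesthetic 1-AMA (50% saturated, PBS) from 10 uM apoferritin, 10 min, room temperature. Activity is normalized 380/535 nm fluorescence; concentration-response fitted with a four-parameter Hill equation.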
On the technique in general: Quantitative high-throughput screening tests each substance at several concentrations.

Assay [7] can be described thus: Validation screen for inhibitors of Lassa infection (AID 463096; calls by dose curve; also: potency is read from the fitted curve at half-maximal effect; as to activity change, negative = inhibition: % is scaled to controls: 0 for no effect and ±100 for the full control effect).
Assay [8] deals with M-phase phosphoprotein 8 (Homo sapiens) (UniProt Q99549). Nature of the assay: qHTS Validation Assay for Inhibitors for MPP8 Chromodomain Interactions with Methylated Histone Tails (AID 488949). Also: nearly all actives have a fitted effect of over 55% in size. Also: potency is read from the fitted curve at half-maximal effect. Summed up: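 AlphaScreen proximity signal from streptavidin donor and Ni-chelate acceptor beads (10 ug/mL each) reported binding of MPP8 to trimethyl-K9 H3(1-18) peptide, both at 50 nM. The complex formed 30 min before a 30 min compound exposure at room temperature, in PBS pH 7.4.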

Assay [9] addresses DNA repair nuclease/redox regulator APEX1 (Homo sapiens) (UniProt P27695). Kind of assay: qHTS Validation Assay for Inhibitors of the Human Apurinic/apyrimidinic Endonuclease 1 (APE1) (AID 1705;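 also: TAMRA fluorescence gain over two minutes as APE1 cuts a quenched THF abasic duplex; % is scaled to controls: 0 for no effect and ±100 for the full control effect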). Summed up:
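Activity read as rising fluorescence (598 nm emission, 525 nm excitation) from incision of a TAMRA/BHQ-2 duplex carrying a THF abasic site (50 nM). Compound and enzyme sat 15 min at RT before substrate start; signal change between first and third 60-s reads.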

Assay [10] is described as follows: Counterscreen for APE1 Inhibitors: Fluorescent Dye Displacement Validation Assay (AID 1707).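 Also: plate controls were ThO with dsDNA and no compound for no effect and ThO without dsDNA for full effect.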 Summed up: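 Reaction mixture of 250 nM Thiazole Orange and 50 nM double-stranded abasic-site DNA was dispensed, compounds were pin-transferred, and fluorescence was read at endpoint (480 nm ex, 540 nm em). Reduced fluorescence indicated dye displacement by DNA binding.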

The nature of assay [11]: qHTS for differential inhibitors of proliferation of Plasmodium falciparum line GB4 (AID 1816).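 Also: parasite growth measured after 72 h incubation; 0% = vehicle DMSO and -100% = reference inhibitor.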 The conditions noted are these: Potency: Plasmodium falciparum GB4 proliferation inhibition.
Assay [12] can be described thus: qHTS for differential inhibitors of proliferation of Plasmodium falciparum line 3D7 (AID 1876).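 Also: parasite growth measured after three days of culture; 0% = vehicle wells and -100% = reference inhibitor wells.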
Assay [13] can be described thus: qHTS for differential inhibitors of proliferation of Plasmodium falciparum line D10 (AID 1877).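 Also: parasites grown with compound for 72 h before DNA staining; plate controls were vehicle wells for no effect and reference inhibitor wells for full effect.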
The nature of assay [14]: qHTS for differential inhibitors of proliferation of Plasmodium falciparum line Dd2 (AID 1882).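 Also: compound exposure of 72 h on infected erythrocytes; plate controls were DMSO vehicle for no effect and 0.29 µM artemisinin for full effect; nearly all actives have a fitted effect of over 65% in size.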 The conditions noted are these: Potency: Plasmodium falciparum Dd2 proliferation inhibition. Put shortly: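 RBC culture, 0.3% parasitemia / 2.5% Hct final; cpd added by pin tool in DMSO; 72 h, 37 C, 5% CO2; lysis buffer + SYBR Green I, o/n RT dark; FI 485/535; norm. to artemisinin 0.29 uM and DMSO.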

The nature of assay [15]: qHTS for differential inhibitors of proliferation of Plasmodium falciparum line W2 (AID 1883).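 Also: parasites grown with compound for 72 h before lysis and staining; 0% = vehicle wells and -100% = control inhibitor wells.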 As to conditions: Potency: Plasmodium falciparum W2 proliferation inhibition.
A short description of assay [16]: qHTS Assay for Modulators of Human Peripheral Myelin Protein 22 (PMP22) Expression/Activity (AID 1967; active = well fitted curve in the direction sought with a large enough effect in the signal ratio; the % refers to the signal ratio;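 also: 0% = untreated cells and 100% end not stated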). Summed up:
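Readout is the corrected green/red luminescence ratio after 24 h compound exposure, normalised to untreated cells (0%). Engineered MSC80 mouse Schwann cells express green luciferase from the mouse Pmp22 promoter and red luciferase from EF-alpha as internal control.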

Assay [17] concerns the target ATP-dependent DNA helicase Q1 (Homo sapiens) (UniProt P46063). Kind of assay: qHTS Validation Assay for Inhibitors of RecQ-Like Dna Helicase 1 (RECQ1) (AID 2353).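 Also: plate controls were DMSO vehicle for no effect and enzyme-free control for full effect.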 Put shortly:
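RECQ1T1 50 nM; forked duplex (20 bp + 30-nt ss tails) 200 nM, ATP 2 mM final; pH 8.0, 2 mM MgCl2, 2.5 ug/ml poly(dI-dC); 15 min compound preincubation; discontinuous kinetic read over 2 h at RT.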

Assay [18] can be described thus: Quantitative high throughput screen for delayed death inhibitors of the malarial parasite plastid, 96 hour incubation (AID 488745). Also: % is scaled to controls: 0 for no effect and ±100 for the full control effect; nearly all actives have a fitted effect of over 70% in size. Put shortly: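 Two-generation (96 h) exposure of luciferase-reporter P. falciparum in erythrocytes, 2% hematocrit, 0.1% parasitemia final, 37 C, 5% CO2, RPMI 1640 with 0.5% Albumax. Growth inhibition scored by reduced luminescence.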

Assay [19] can be described thus: Quantitative high throughput screen for delayed death inhibitors of the malarial parasite plastid, 48 hour incubation (AID 488752). Also: % is scaled to controls: 0 for no effect and ±100 for the full control effect; nearly all actives have a fitted effect of over 65% in size. Summed up:
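Cultures: infected erythrocytes at final 2% hematocrit and 0.1% parasitemia in Albumax-supplemented RPMI. Parasites express integrated firefly luciferase. Incubation with compound lasts 48 h before luminescent detection of remaining reporter activity.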

Assay [20] deals with Transient receptor potential cation channel subfamily V member 1 (Homo sapiens) (UniProt Q8NER1). Nature of the assay: HTS Assay for Compounds that Act as Enhancers of the Vanilloid Receptor 1 (AID 488979). Also: 0% is about no effect. Put shortly: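 TRPV1 cells loaded with Fluo-8 calcium dye; compound added and Ca2+ signal (ex 480/em 520 nm) followed 3 min, then capsaicin at EC20 added and read 2 more min to detect enhancement.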

The target of assay [21] is Thyrotropin receptor (Homo sapiens) (UniProt P16473). Nature of the assay: qHTS Assay for Antagonists of the Thyroid Stimulating Hormone Receptor (AID 488980). Also: 0% is about no effect. Summed up: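 Inhibition of cAMP raised by EC80 TSH (4 nM final) was read by HTRF, with lysate cAMP competing against cAMP-d2 for cryptate antibody after 30 min at room temperature. The cells were transfected HEK293 held in phosphodiesterase inhibitor RO 20-1724 at 70 uM.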

The target in assay [22] is Thyrotropin-releasing hormone receptor (Homo sapiens) (UniProt P34981). Nature of the assay: qHTS for Small Molecule Agonists and Allosteric Enhancers of Human TRH Receptor: Validation Screen for Agonists (AID 493127;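 active = calcium activation more than 3 SD above the typical response in the agonist read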;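 also: intracellular calcium rise by fluo-8 fluorescence before TRH EC20 addition; 0% is about no effect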). The conditions noted are these: TRH receptor agonist cell assay; at 2 µM; stronger effect = higher value. Summed up:
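Kinetic fluorescence assay of agonist-induced calcium release: overnight-plated TRHR cells, room-temperature fluo-8 loading, baseline then compound addition with per-second reads.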

The target of assay [23] is Galactokinase (Homo sapiens) (UniProt P51570). Nature of the assay: qHTS Validation Assay for Inhibitors of Human Galactokinase (GALK) (AID 493189). Also: 0% is about no effect. Put shortly:
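Inhibition was measured as remaining ATP, detected by luciferase luminescence after a 1 h room-temperature reaction. Final conditions: 5 nM GALK, 100 uM galactose, 35 uM ATP, pH 8.0 HEPES buffer.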

A short description of assay [24]: Validation screen for small molecules that induce DNA re-replication in SW480 colon adenocarcinoma cells (AID 504364). Also: 0% is about no effect. Summed up: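 Hoechst-stained SW480 nuclei, imaged at 405 nm excitation after 48 hr compound exposure, were counted for elevated DNA content as the re-replication signal.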
For assay [25], the target named is Voltage-gated inwardly rectifying potassium channel KCNH2 (Homo sapiens) (UniProt Q12809). Nature of the assay: qHTS Assay for Small Molecule Inhibitors of the Human hERG Channel Activity (AID 588834).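 Also: top concentration of the series differs between compounds; % is scaled to controls: 0 for no effect and ±100 for the full control effect; lower thallium flux fluorescence means stronger hERG block; nearly all actives have a fitted effect of over 50% in size.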 Put shortly: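 hERG block measured as reduced thallium-dye (FluxOR) fluorescence after stimulation buffer addition, read over 2 min. Cells were hERG-BacMam-transduced U2OS exposed to compound ~10 min […]; concentration-response fitted with Hill equation for AC50.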

Assay [26] is described as follows: NCATS anti-infectives library activity on HEK293 viability as a counter-qHTS vs the C. elegans viability qHTS (AID 1745854).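 Also: HEK293 cells exposed to compounds for 24 hr before the viability read; % is scaled to controls: 0 for no effect and ±100 for the full control effect.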 Put shortly:
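Compound titrations (final up to 41.7 uM) were incubated with HEK293 cells for 24 hr at 37C under 5% CO2. Viable cells were quantified with CellTiter-Glo after 10 min at ambient temperature.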

Results filed as inconclusive are left out. Calls of active or inactive are those of the source. Unless noted, calls follow the shape of the dose curve; as a rule, active = well fitted curve in the direction sought with a large enough effect; inconclusive = small, poorly fitted or top-dose-only effect, or another doubt; inactive = no such curve, though single readings can be large; an effect the other way counts as inactive or inconclusive.

M-phase phosphoprotein 8 (Homo sapiens), sequence (Q99549 whole entry, looked up): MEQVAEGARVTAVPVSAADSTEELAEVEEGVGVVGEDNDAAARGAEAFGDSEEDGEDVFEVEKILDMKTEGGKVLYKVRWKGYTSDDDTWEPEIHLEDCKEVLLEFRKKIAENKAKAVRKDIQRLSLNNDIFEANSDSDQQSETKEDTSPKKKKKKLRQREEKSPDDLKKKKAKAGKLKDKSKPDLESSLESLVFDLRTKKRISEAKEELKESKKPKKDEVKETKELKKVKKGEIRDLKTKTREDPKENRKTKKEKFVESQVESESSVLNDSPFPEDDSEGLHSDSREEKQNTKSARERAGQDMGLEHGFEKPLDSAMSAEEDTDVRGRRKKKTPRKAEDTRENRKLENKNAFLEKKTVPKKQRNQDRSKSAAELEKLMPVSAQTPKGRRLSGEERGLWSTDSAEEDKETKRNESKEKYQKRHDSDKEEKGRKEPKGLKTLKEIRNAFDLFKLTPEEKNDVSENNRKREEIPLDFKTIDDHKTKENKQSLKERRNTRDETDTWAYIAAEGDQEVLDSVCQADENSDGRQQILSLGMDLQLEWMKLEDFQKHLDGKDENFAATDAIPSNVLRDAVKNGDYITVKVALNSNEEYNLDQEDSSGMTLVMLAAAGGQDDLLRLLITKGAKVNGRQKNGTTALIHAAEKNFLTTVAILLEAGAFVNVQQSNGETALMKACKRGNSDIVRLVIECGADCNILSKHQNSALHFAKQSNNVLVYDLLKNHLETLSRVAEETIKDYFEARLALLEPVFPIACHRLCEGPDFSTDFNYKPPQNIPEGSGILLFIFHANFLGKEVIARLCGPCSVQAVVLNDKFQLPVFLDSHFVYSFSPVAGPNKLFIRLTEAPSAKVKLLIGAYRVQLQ
Ferritin light chain (Equus caballus), sequence (P02791 2-175 limits assumed): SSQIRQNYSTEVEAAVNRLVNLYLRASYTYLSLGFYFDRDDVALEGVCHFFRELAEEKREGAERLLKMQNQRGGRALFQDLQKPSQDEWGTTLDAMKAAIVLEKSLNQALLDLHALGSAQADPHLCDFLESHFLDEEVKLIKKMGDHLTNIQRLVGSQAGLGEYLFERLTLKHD
Phenylethanolamine N-methyltransferase (Homo sapiens), sequence (P11086 whole entry, looked up): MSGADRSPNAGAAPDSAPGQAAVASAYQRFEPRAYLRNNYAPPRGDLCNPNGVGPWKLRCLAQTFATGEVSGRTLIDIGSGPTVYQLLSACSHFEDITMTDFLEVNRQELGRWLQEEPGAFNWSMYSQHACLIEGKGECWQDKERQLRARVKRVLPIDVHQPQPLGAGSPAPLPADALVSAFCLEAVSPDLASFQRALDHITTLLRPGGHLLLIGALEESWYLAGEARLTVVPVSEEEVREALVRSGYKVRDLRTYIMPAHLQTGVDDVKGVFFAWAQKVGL
Galactokinase (Homo sapiens), sequence (P51570 whole entry, looked up): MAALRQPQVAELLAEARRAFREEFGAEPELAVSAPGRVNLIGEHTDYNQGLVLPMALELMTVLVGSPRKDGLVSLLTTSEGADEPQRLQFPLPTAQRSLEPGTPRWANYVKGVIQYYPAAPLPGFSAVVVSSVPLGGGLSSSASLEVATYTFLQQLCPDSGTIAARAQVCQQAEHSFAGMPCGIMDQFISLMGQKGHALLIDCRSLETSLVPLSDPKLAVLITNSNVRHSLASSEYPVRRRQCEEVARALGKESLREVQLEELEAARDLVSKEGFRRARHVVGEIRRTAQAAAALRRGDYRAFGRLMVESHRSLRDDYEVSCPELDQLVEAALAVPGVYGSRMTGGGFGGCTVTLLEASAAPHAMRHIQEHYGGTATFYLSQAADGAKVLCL
Voltage-gated inwardly rectifying potassium channel KCNH2 (Homo sapiens), sequence (Q12809 whole entry, looked up): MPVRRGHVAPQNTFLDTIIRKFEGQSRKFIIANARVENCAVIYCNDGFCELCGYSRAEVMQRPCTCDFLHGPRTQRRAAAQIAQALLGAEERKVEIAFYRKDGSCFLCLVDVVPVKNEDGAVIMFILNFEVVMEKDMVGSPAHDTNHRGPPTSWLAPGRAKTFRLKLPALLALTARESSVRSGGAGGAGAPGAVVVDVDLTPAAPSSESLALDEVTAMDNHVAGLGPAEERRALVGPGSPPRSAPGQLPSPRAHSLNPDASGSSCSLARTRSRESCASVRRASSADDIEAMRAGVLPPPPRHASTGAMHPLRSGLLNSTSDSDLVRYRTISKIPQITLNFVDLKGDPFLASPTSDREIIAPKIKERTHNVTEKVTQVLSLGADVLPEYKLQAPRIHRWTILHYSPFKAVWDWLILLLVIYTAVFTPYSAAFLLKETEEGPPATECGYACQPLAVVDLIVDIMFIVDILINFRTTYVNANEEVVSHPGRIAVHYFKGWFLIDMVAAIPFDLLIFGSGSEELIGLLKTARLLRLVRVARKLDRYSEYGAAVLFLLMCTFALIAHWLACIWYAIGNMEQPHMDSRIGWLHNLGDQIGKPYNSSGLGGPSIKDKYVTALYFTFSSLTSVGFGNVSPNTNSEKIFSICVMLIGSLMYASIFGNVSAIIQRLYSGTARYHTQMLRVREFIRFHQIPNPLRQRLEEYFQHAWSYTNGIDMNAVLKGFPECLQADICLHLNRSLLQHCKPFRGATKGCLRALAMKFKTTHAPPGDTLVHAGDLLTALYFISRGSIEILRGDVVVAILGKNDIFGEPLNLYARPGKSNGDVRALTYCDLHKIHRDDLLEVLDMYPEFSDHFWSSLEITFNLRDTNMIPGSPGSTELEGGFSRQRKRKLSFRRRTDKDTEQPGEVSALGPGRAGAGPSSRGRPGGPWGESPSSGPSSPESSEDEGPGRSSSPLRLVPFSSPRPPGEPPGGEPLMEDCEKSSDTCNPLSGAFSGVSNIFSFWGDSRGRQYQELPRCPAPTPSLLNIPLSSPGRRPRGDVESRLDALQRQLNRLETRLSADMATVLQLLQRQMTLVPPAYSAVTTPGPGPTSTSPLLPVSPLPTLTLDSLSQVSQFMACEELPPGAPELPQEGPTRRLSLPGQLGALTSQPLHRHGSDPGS
Catechol O-methyltransferase (Homo sapiens), sequence (P21964 whole entry, looked up): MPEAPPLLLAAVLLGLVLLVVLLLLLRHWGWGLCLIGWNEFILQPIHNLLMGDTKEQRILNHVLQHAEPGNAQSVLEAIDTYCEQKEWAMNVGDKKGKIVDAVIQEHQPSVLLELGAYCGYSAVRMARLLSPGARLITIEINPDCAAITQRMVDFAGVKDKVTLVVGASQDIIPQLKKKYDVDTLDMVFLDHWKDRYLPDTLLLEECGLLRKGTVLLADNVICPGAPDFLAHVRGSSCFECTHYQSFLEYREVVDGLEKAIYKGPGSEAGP
Thyrotropin-releasing hormone receptor (Homo sapiens), sequence (P34981 whole entry, looked up): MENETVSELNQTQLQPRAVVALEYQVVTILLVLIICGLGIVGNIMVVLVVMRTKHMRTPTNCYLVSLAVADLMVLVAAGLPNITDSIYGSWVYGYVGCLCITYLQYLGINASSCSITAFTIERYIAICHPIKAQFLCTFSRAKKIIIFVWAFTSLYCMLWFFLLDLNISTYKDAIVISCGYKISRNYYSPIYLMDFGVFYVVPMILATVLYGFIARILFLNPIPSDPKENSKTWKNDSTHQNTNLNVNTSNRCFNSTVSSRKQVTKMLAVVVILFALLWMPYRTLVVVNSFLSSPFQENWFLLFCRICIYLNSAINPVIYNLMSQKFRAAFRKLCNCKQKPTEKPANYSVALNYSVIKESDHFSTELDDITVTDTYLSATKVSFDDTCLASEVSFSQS
DNA repair nuclease/redox regulator APEX1 (Homo sapiens), sequence (P27695 whole entry, looked up): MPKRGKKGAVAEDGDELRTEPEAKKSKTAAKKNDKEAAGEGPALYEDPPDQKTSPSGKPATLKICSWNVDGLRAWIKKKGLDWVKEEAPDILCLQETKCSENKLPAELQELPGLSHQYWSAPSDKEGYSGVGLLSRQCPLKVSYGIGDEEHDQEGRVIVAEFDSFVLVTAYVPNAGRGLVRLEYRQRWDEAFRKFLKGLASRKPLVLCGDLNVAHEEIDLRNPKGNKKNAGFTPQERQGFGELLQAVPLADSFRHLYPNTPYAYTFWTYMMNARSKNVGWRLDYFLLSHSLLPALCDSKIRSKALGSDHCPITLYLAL
Nicotinamide N-methyltransferase (Homo sapiens), sequence (P40261 whole entry, looked up): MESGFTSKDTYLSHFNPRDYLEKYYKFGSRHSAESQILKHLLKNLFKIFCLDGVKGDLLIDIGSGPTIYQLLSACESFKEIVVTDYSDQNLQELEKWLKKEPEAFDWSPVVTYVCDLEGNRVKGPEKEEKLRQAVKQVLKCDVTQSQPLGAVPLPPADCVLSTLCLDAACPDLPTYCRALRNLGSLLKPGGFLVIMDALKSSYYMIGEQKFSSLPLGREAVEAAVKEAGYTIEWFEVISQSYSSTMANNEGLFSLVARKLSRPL
ATP-dependent DNA helicase Q1 (Homo sapiens), sequence (P46063 whole entry, looked up): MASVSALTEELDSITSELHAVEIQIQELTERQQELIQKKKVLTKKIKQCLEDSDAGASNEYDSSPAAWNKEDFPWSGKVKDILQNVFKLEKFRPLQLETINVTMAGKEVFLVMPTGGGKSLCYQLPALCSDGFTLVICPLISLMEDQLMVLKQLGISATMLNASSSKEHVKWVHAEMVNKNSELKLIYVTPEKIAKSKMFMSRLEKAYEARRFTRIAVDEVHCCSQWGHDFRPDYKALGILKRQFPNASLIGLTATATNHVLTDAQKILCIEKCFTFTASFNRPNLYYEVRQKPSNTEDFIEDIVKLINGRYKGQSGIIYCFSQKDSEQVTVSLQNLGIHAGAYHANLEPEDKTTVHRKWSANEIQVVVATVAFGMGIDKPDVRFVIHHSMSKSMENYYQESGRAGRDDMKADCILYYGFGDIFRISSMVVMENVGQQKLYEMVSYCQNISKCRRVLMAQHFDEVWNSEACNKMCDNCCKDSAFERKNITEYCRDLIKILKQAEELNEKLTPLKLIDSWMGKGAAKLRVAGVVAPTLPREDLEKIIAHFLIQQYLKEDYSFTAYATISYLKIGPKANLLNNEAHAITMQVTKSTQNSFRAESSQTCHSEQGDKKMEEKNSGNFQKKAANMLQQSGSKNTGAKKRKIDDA

`NC(=O)c1ccc(N2CC3CCC(C2)N3CC(F)(F)F)nn1`: the activity in assay [1] is 10.2%; in assay [3], -22.1%; in assay [4], 10.9%. In addition, the activity change, negative = inhibition in assay [2] came out at 9.09%.

For the molecule `N.N.N.N.N.N.N.N.N.N.N.N.N.N.O.O.[Cl-].[Cl-].[Cl-].[Cl-].[Cl-].[Cl-].[Ru].[Ru].[Ru]`, the Potency in assay [5] is 28.2 µM (active); in assay [6] it was 25.1 µM (active); in assay [8] it was 10 µM (active). In addition, the Potency entry in assay [7] is “inactive”.

In the case of `C[C@@H]1O[C@@H](O[C@H]2C[C@@H](O)[C@]3(CO)[C@H]4[C@H](O)C[C@]5(C)[C@@H]([C@@H]6COC(=O)C6)CC[C@]5(O)[C@@H]4CC[C@]3(O)C2)[C@H](O)[C@H](O)[C@H]1O`, the Potency entry in [9], in assay [5], in assay [11], in [12], in [13] and in assay [14] was “inactive” in each case. The Potency entry in [15], in assay [6], in assay [18], in assay [19], in [8] and in [25] was “inactive” in each case. For the same molecule, the outcome in assay [10], in assay [16], in assay [17], in assay [20], in assay [21] and in assay [23] was “inactive” in each case. In assay [24], the outcome is “inactive”. Also, in assay [7], the Potency was 1.58 µM (active). For the same molecule, the activation in assay [22] is 1.38% (inactive).

Regarding `CC(=O)O[C@H]1[C@H]2[C@@H](OC(=O)Cc3ccccc3)[C@@H](C)C[C@]2(OC(C)=O)C(=O)/C(C)=C/[C@@H]2[C@H](CC[C@@]13CO3)C2(C)C`, in assay [26], the Potency entry was “inactive”.

With `CC(C)=CCC[C@](C)(O)[C@H]1CC[C@@]2(C)[C@H]1[C@@H](O)CC1[C@@]3(C)CC[C@@H](O[C@@H]4O[C@H](CO)[C@@H](O)[C@H](O)[C@H]4O)C(C)(C)C3CC[C@]12C` (some centres not stated), in assay [26], the Potency result is “inactive”.

`Nc1cccc(C(OCCN2CCCCC2)c2cc3nccc(C(=O)O)c3s2)c1` (configuration not stated): the Potency result in [26] was “inactive”.
